For 21 sequences, binding signal results are on record in article PMC11006913.

Changes are numbered by the printed parent chain.

What all share (assay): PBM; 200 nM protein, PBS
What all share (conditions): dsDNA, one strand shown

Experiment [1] deals with T1, NKX2-4 (Homo sapiens, UniProt Q9H2Z4 175-261, P217L).
T1 sequence: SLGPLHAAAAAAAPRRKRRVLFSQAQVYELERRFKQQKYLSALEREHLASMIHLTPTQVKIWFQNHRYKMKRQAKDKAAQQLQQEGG

Experiment [2] has as its target T2, NKX2-4 (Homo sapiens, UniProt Q9H2Z4 175-261, T231S).
T2 sequence: T1 sequence with L43P, T57S

Experiment [3] concerns the target T3, NKX2-4 (Homo sapiens, UniProt Q9H2Z4 175-261).
T3 sequence: T1 sequence with L43P

Experiment [4] concerns the target T4, NKX2-4 (Homo sapiens, UniProt Q9H2Z4 175-261, R246Q).
T4 sequence: T1 sequence with L43P, R72Q

Experiment [5] addresses NKX3-2 (Homo sapiens, UniProt P78367 192-278, P234S).
The target of experiment [6] is NKX3-2 (Homo sapiens, UniProt P78367 192-278).
Experiment [7] concerns the target PROP1 (Homo sapiens, UniProt O75360 56-141).
Experiment [8] concerns the target PROP1 (Homo sapiens, UniProt O75360 56-141, R99H).
Experiment [9] concerns the target PROP1 (Homo sapiens, UniProt O75360 56-141, F88S).
In a further experiment the target is T5, VENTX (Homo sapiens, UniProt O95231 78-163, R121Q).
T5 sequence: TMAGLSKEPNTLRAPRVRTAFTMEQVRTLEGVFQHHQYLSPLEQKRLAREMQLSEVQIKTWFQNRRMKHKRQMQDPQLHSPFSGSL

The next experiment concerns the target T6, NKX2-6 (Homo sapiens, UniProt A6NCS4 118-204, F151L).
T6 sequence: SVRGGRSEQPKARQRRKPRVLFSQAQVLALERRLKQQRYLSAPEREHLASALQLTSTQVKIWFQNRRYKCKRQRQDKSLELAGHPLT

Experiment [10] deals with VAX1 (Homo sapiens, UniProt Q5SQQ9 86-172).
For experiment [11], the target named is VAX1 (Homo sapiens, UniProt Q5SQQ9 86-172, T142I).
Experiment [12] deals with VAX1 (Homo sapiens, UniProt Q5SQQ9 86-172, K157R).
VAX1 (Homo sapiens, UniProt Q5SQQ9 86-172, K157R), sequence (Q5SQQ9 86-172 K157R): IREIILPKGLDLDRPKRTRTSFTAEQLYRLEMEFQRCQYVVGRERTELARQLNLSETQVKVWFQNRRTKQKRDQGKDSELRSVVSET

NKX3-2 (Homo sapiens, UniProt P78367 192-278, P234S), sequence (P78367 192-278 P234S): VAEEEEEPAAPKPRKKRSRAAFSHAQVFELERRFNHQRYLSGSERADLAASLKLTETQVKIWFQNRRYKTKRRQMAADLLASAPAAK
NKX3-2 (Homo sapiens, UniProt P78367 192-278), sequence (P78367 192-278): as the sequence (P78367 192-278 P234S) above, with S43P counted along it
VAX1 (Homo sapiens, UniProt Q5SQQ9 86-172), sequence (Q5SQQ9 86-172): as the sequence (Q5SQQ9 86-172 K157R) above, with R72K counted along it
VAX1 (Homo sapiens, UniProt Q5SQQ9 86-172, T142I), sequence (Q5SQQ9 86-172 T142I): as the sequence (Q5SQQ9 86-172 K157R) above, with T57I, R72K counted along it
PROP1 (Homo sapiens, UniProt O75360 56-141, R99H), sequence (O75360 56-141 R99H): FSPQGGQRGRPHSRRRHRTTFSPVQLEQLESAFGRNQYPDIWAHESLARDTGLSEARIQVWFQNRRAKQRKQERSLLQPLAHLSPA
PROP1 (Homo sapiens, UniProt O75360 56-141), sequence (O75360 56-141): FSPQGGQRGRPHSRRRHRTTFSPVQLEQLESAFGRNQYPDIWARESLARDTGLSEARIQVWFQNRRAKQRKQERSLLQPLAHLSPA
PROP1 (Homo sapiens, UniProt O75360 56-141, F88S), sequence (O75360 56-141 F88S): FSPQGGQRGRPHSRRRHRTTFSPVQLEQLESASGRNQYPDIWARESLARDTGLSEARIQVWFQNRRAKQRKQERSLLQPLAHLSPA

With GGTACTCA, the binding signal with NKX2-4 [1] was 12.5 upbm affinity estimate (log intensity, higher = more binding, comparable within an allelic series); with NKX2-4 [2] it was 12.9 upbm affinity estimate (log intensity, higher = more binding, comparable within an allelic series); with NKX2-4 [3], 12.4 upbm affinity estimate (log intensity, higher = more binding, comparable within an allelic series); in the experiment with NKX2-4 [4] it was 12.9 upbm affinity estimate (log intensity, higher = more binding, comparable within an allelic series); in the experiment with NKX3-2 [5], 12.5 upbm affinity estimate (log intensity, higher = more binding, comparable within an allelic series); in the experiment with NKX3-2 [6] it was 12.6 upbm affinity estimate (log intensity, higher = more binding, comparable within an allelic series).

For the sequence CACTTTGA, the binding signal with NKX2-4 [1] is 11.7 upbm affinity estimate (log intensity, higher = more binding, comparable within an allelic series); with NKX2-4 [2] it was 12 upbm affinity estimate (log intensity, higher = more binding, comparable within an allelic series); with NKX2-4 [3], 11.6 upbm affinity estimate (log intensity, higher = more binding, comparable within an allelic series); with NKX2-4 [4], 12 upbm affinity estimate (log intensity, higher = more binding, comparable within an allelic series).

With ATCCGGTG, the binding signal with NKX2-4 [1] was 9.47 upbm affinity estimate (log intensity, higher = more binding, comparable within an allelic series); with NKX2-4 [2] it was 9.42 upbm affinity estimate (log intensity, higher = more binding, comparable within an allelic series); with NKX2-4 [3], 9.41 upbm affinity estimate (log intensity, higher = more binding, comparable within an allelic series); with NKX2-4 [4], 9.45 upbm affinity estimate (log intensity, higher = more binding, comparable within an allelic series).

For the sequence CCCGGTGC, the binding signal in the experiment with NKX2-4 [1] was 9.16 upbm affinity estimate (log intensity, higher = more binding, comparable within an allelic series); with NKX2-4 [2] it was 9.15 upbm affinity estimate (log intensity, higher = more binding, comparable within an allelic series); with NKX2-4 [3], 9.25 upbm affinity estimate (log intensity, higher = more binding, comparable within an allelic series); with NKX2-4 [4], 9.25 upbm affinity estimate (log intensity, higher = more binding, comparable within an allelic series); with PROP1 [7], 6.92 upbm affinity estimate (log intensity, higher = more binding, comparable within an allelic series); with PROP1 [8], 6.73 upbm affinity estimate (log intensity, higher = more binding, comparable within an allelic series). Besides, the binding signal with PROP1 [9] was 6.51 upbm affinity estimate (log intensity, higher = more binding, comparable within an allelic series).

Turning to ACGCCGCA, the binding signal was 9.67 upbm affinity estimate (log intensity, higher = more binding, comparable within an allelic series) with NKX2-4 [1]; 9.65 upbm affinity estimate (log intensity, higher = more binding, comparable within an allelic series) in the experiment with NKX2-4 [2]; 9.64 upbm affinity estimate (log intensity, higher = more binding, comparable within an allelic series) in the experiment with NKX2-4 [3]; 9.74 upbm affinity estimate (log intensity, higher = more binding, comparable within an allelic series) with NKX2-4 [4].

For the sequence CCTCGTTA, the binding signal in the experiment with VENTX is 10.3 upbm affinity estimate (log intensity, higher = more binding, comparable within an allelic series).

In the case of AGTATCTC, the binding signal with NKX2-4 [1] is 11.5 upbm affinity estimate (log intensity, higher = more binding, comparable within an allelic series); in the experiment with NKX2-4 [3], 11.4 upbm affinity estimate (log intensity, higher = more binding, comparable within an allelic series); with NKX2-4 [4], 11.6 upbm affinity estimate (log intensity, higher = more binding, comparable within an allelic series).

In the case of CACTTCAC, the binding signal was 12.5 upbm affinity estimate (log intensity, higher = more binding, comparable within an allelic series) with NKX2-4 [1]; 12.8 upbm affinity estimate (log intensity, higher = more binding, comparable within an allelic series) with NKX2-4 [2]; 12.3 upbm affinity estimate (log intensity, higher = more binding, comparable within an allelic series) with NKX2-4 [3]; 12.9 upbm affinity estimate (log intensity, higher = more binding, comparable within an allelic series) with NKX2-4 [4]; 10.7 upbm affinity estimate (log intensity, higher = more binding, comparable within an allelic series) with NKX2-6.

For the sequence CCTGCGCG, the binding signal with NKX2-4 [1] is 9.34 upbm affinity estimate (log intensity, higher = more binding, comparable within an allelic series); with NKX2-4 [2], 9.28 upbm affinity estimate (log intensity, higher = more binding, comparable within an allelic series); with NKX2-4 [3] it was 9.35 upbm affinity estimate (log intensity, higher = more binding, comparable within an allelic series); with NKX2-4 [4], 9.37 upbm affinity estimate (log intensity, higher = more binding, comparable within an allelic series).

For AGACTGAC, the binding signal with NKX2-4 [1] was 9.52 upbm affinity estimate (log intensity, higher = more binding, comparable within an allelic series); with NKX2-4 [2] it was 9.58 upbm affinity estimate (log intensity, higher = more binding, comparable within an allelic series); with NKX2-4 [3], 9.63 upbm affinity estimate (log intensity, higher = more binding, comparable within an allelic series); with NKX2-4 [4] it was 9.64 upbm affinity estimate (log intensity, higher = more binding, comparable within an allelic series).

Turning to CAAACCCG, the binding signal with NKX2-4 [1] is 9.56 upbm affinity estimate (log intensity, higher = more binding, comparable within an allelic series); in the experiment with NKX2-4 [2], 9.55 upbm affinity estimate (log intensity, higher = more binding, comparable within an allelic series); with NKX2-4 [3] it was 9.55 upbm affinity estimate (log intensity, higher = more binding, comparable within an allelic series); with NKX2-4 [4], 9.6 upbm affinity estimate (log intensity, higher = more binding, comparable within an allelic series).

On to ACTCTTAT, for which the binding signal is 12.2 upbm affinity estimate (log intensity, higher = more binding, comparable within an allelic series) in the experiment with NKX2-4 [1]; 12.5 upbm affinity estimate (log intensity, higher = more binding, comparable within an allelic series) with NKX2-4 [2]; 12.1 upbm affinity estimate (log intensity, higher = more binding, comparable within an allelic series) in the experiment with NKX2-4 [3]; 12.5 upbm affinity estimate (log intensity, higher = more binding, comparable within an allelic series) with NKX2-4 [4].

As for CACTCTTA, the binding signal was 12.3 upbm affinity estimate (log intensity, higher = more binding, comparable within an allelic series) with NKX2-4 [1]; 12.7 upbm affinity estimate (log intensity, higher = more binding, comparable within an allelic series) with NKX2-4 [2]; 12.3 upbm affinity estimate (log intensity, higher = more binding, comparable within an allelic series) in the experiment with NKX2-4 [3]; 12.8 upbm affinity estimate (log intensity, higher = more binding, comparable within an allelic series) with NKX2-4 [4]; 12.5 upbm affinity estimate (log intensity, higher = more binding, comparable within an allelic series) with NKX3-2 [5]; 12.6 upbm affinity estimate (log intensity, higher = more binding, comparable within an allelic series) in the experiment with NKX3-2 [6].

Regarding ATGCGTCC, the binding signal in the experiment with NKX2-4 [1] was 9.7 upbm affinity estimate (log intensity, higher = more binding, comparable within an allelic series); in the experiment with NKX2-4 [2] it was 9.56 upbm affinity estimate (log intensity, higher = more binding, comparable within an allelic series); in the experiment with NKX2-4 [3], 9.58 upbm affinity estimate (log intensity, higher = more binding, comparable within an allelic series); with NKX2-4 [4], 9.59 upbm affinity estimate (log intensity, higher = more binding, comparable within an allelic series).

ACACTCAA: the binding signal is 12.5 upbm affinity estimate (log intensity, higher = more binding, comparable within an allelic series) in the experiment with NKX2-4 [1]; 12.8 upbm affinity estimate (log intensity, higher = more binding, comparable within an allelic series) with NKX2-4 [2]; 12.3 upbm affinity estimate (log intensity, higher = more binding, comparable within an allelic series) with NKX2-4 [3]; 12.8 upbm affinity estimate (log intensity, higher = more binding, comparable within an allelic series) in the experiment with NKX2-4 [4]; 10.6 upbm affinity estimate (log intensity, higher = more binding, comparable within an allelic series) with NKX2-6.

As for AACGCCAG, the binding signal with NKX2-4 [1] was 9.74 upbm affinity estimate (log intensity, higher = more binding, comparable within an allelic series); with NKX2-4 [2], 9.82 upbm affinity estimate (log intensity, higher = more binding, comparable within an allelic series); with NKX2-4 [3], 9.78 upbm affinity estimate (log intensity, higher = more binding, comparable within an allelic series); in the experiment with NKX2-4 [4], 9.89 upbm affinity estimate (log intensity, higher = more binding, comparable within an allelic series).

CCCGGCAG: the binding signal with NKX2-4 [1] was 9.62 upbm affinity estimate (log intensity, higher = more binding, comparable within an allelic series); in the experiment with NKX2-4 [2] it was 9.52 upbm affinity estimate (log intensity, higher = more binding, comparable within an allelic series); with NKX2-4 [3] it was 9.63 upbm affinity estimate (log intensity, higher = more binding, comparable within an allelic series); with NKX2-4 [4], 9.61 upbm affinity estimate (log intensity, higher = more binding, comparable within an allelic series); in the experiment with VAX1 [10], 7.23 upbm affinity estimate (log intensity, higher = more binding, comparable within an allelic series); with VAX1 [11], 7.18 upbm affinity estimate (log intensity, higher = more binding, comparable within an allelic series). The binding signal in the experiment with VAX1 [12] was 7.28 upbm affinity estimate (log intensity, higher = more binding, comparable within an allelic series).

With CACTCAAA, the binding signal with NKX2-4 [1] was 12.4 upbm affinity estimate (log intensity, higher = more binding, comparable within an allelic series); in the experiment with NKX3-2 [5], 12.3 upbm affinity estimate (log intensity, higher = more binding, comparable within an allelic series); in the experiment with NKX3-2 [6], 12.3 upbm affinity estimate (log intensity, higher = more binding, comparable within an allelic series).

Consider ATACTTCA, for which the binding signal with NKX2-4 [1] was 12.4 upbm affinity estimate (log intensity, higher = more binding, comparable within an allelic series); with NKX2-4 [2], 12.8 upbm affinity estimate (log intensity, higher = more binding, comparable within an allelic series); in the experiment with NKX2-4 [3] it was 12.3 upbm affinity estimate (log intensity, higher = more binding, comparable within an allelic series); with NKX2-4 [4] it was 12.8 upbm affinity estimate (log intensity, higher = more binding, comparable within an allelic series).

Consider CGGTCGAC, for which the binding signal with NKX2-4 [1] is 9.4 upbm affinity estimate (log intensity, higher = more binding, comparable within an allelic series); in the experiment with NKX2-4 [2], 9.24 upbm affinity estimate (log intensity, higher = more binding, comparable within an allelic series); with NKX2-4 [3], 9.3 upbm affinity estimate (log intensity, higher = more binding, comparable within an allelic series); with NKX2-4 [4], 9.39 upbm affinity estimate (log intensity, higher = more binding, comparable within an allelic series); with VAX1 [10] it was 7.17 upbm affinity estimate (log intensity, higher = more binding, comparable within an allelic series); in the experiment with VAX1 [11], 7.28 upbm affinity estimate (log intensity, higher = more binding, comparable within an allelic series). The binding signal in the experiment with VAX1 [12] was 7.34 upbm affinity estimate (log intensity, higher = more binding, comparable within an allelic series).

Turning to CTGAAAAG, the binding signal with NKX2-4 [1] is 11 upbm affinity estimate (log intensity, higher = more binding, comparable within an allelic series); in the experiment with NKX2-4 [3], 10.8 upbm affinity estimate (log intensity, higher = more binding, comparable within an allelic series); in the experiment with NKX2-4 [4], 11.1 upbm affinity estimate (log intensity, higher = more binding, comparable within an allelic series).
